Measured values: PubChem BioAssay (Tox21)
Records with an inconclusive call do not appear. Entries that show only a call come without a potency. Activity calls are given as the source filed them. Unless noted, calls come from the whole dose curve; as a rule, active = well fitted curve in the direction sought with a large enough effect in the repeat runs; inconclusive = weak or mixed curves; inactive = no such curve, though single readings can be large; an effect the other way counts as inactive or inconclusive.

Test system: not listed separately
Experiment: qHTS assay to identify small molecule antagonists of the estrogen related receptor (ERR) signaling pathway - cell viability counter screen (AID 1224818)
Conditions: ERR reporter cell line viability counter screen; series mostly up to 46.1 µM
Procedure, shortened: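 ERR cells, 2,000/well; 6 h settle at 37 C/5% CO2; compound pin transfer (DMSO); 17.5 h at 37 C; CellTiter-Fluor, 30 min, fluorescence read.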

Structure (SMILES)	outcome
CNC[C@H](O)c1cccc(O)c1	inactive
Cn1c(=O)c2[nH]cnc2n(C)c1=O	inactive
O=C(C1CCCCC1)N1CC(=O)N2CCc3ccccc3C2C1 (stereo unspecified)	inactive
CC(=O)Nc1nnc(S(N)(=O)=O)s1	inactive
Nc1ccn([C@H]2CC[C@@H](CO)O2)c(=O)n1	inactive
Cc1ccccc1C(OCCN(C)C)c1ccccc1 (stereo unspecified)	inactive
Cc1ccc(S(=O)(=O)NC(=O)NN2CCCCCC2)cc1	inactive
CC(C)(Oc1ccc(C2CC2(Cl)Cl)cc1)C(=O)O (stereo unspecified)	inactive
CCCCC1C(=O)N(c2ccccc2)N(c2ccccc2)C1=O	inactive
CCC1(c2ccccc2)C(=O)NCNC1=O	inactive
COc1ccc2[nH]cc(CCNC(C)=O)c2c1	inactive
NC(=O)c1cnccn1	inactive
O=C(O)CCCCCCCC(=O)O	inactive
CCCNC(=O)NS(=O)(=O)c1ccc(Cl)cc1	inactive
CCCC(CCC)C(=O)O	inactive
NC(N)=NC(=O)c1nc(Cl)c(N)nc1N	inactive

Test system: not listed separately
Experiment: qHTS assay to identify small molecule antagonists of the estrogen related receptor (ERR) signaling pathway (AID 1224819; note: nearly all actives have a fitted effect of over 50% in size)
Conditions: ERR reporter cell line, luciferase inhibition; series mostly up to 46.1 µM
Procedure, shortened: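 qHTS in ERR cells, 2,000/well, 1536 format. Cpd (DMSO) added after 6 h settle, 18 h 37 C. One-Glo luminescence, 30 min RT.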

Structure (SMILES)	outcome
CNC[C@H](O)c1cccc(O)c1	inactive
O=C(C1CCCCC1)N1CC(=O)N2CCc3ccccc3C2C1 (stereo unspecified)	inactive
Oc1ccc(/C=C/c2cc(O)cc(O)c2)cc1	inactive
Cc1ccccc1C(OCCN(C)C)c1ccccc1 (stereo unspecified)	inactive
Cc1ccc(S(=O)(=O)NC(=O)NN2CCCCCC2)cc1	inactive
COc1ccc2[nH]cc(CCNC(C)=O)c2c1	inactive
NC(=O)c1cnccn1	inactive

Test system: not listed separately
Experiment: qHTS assay to identify small molecule agonists of the estrogen related receptor (ERR) signaling pathway (AID 1224820); note: potency is the fitted concentration of half-maximal effect
Conditions: ERR reporter cell line, luciferase agonist mode; series mostly up to 46.1 µM
Procedure, shortened: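 After 6 h plating (2,000 cells/well) and 18 h compound treatment at 37 C, ERR cells were lysed with One-Glo and luminescence read after 30 min at room temperature.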

Structure (SMILES)	Potency
CNC[C@H](O)c1cccc(O)c1	inactive
O=C(C1CCCCC1)N1CC(=O)N2CCc3ccccc3C2C1 (stereo unspecified)	inactive
Oc1ccc(/C=C/c2cc(O)cc(O)c2)cc1	3.62 µM (active)
Cc1ccccc1C(OCCN(C)C)c1ccccc1 (stereo unspecified)	inactive
Cc1ccc(S(=O)(=O)NC(=O)NN2CCCCCC2)cc1	inactive
CCCCC1C(=O)N(c2ccccc2)N(c2ccccc2)C1=O	inactive
COc1ccc2[nH]cc(CCNC(C)=O)c2c1	inactive
NC(=O)c1cnccn1	inactive

Test system: estrogen-related receptor alpha (ERRalpha) with PGC-1alpha coactivator, human
Experiment: qHTS assay to identify small molecule antagonists of the estrogen related receptor signaling pathway with the pleiotropic PPARgamma coactivator (PGC) (AID 1224821; calls by dose curve;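 note: lower luminescence signal means antagonism of PGC/ERR signalling; nearly all actives have a fitted effect of over 50% in size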)
Conditions: ERR/PGC reporter cell line, luciferase, antagonist mode; series mostly up to 46.1 µM
Procedure, shortened: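 Luminescence from One-Glo luciferase reagent (30 min, room temperature) measured after 18 h compound treatment at 37 °C. Cells carry the PGC/ERR reporter and were seeded 6 h prior to dosing.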

Structure (SMILES)	outcome
O=C(C1CCCCC1)N1CC(=O)N2CCc3ccccc3C2C1 (stereo unspecified)	inactive
COc1ccc2[nH]cc(CCNC(C)=O)c2c1	inactive
NC(=O)c1cnccn1	inactive

Test system: not listed separately
Experiment: qHTS assay to identify small molecule antagonists of the estrogen related receptor signaling pathway with the pleiotropic PPARgamma coactivator (PGC) cell viability counter screen (AID 1224822;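 note: viability read after 17.5 h compound exposure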)
Conditions: ERR/PGC reporter cell line viability counter screen; series mostly up to 46.1 µM
Procedure, shortened: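 Multiplexed viability counter screen run in PGC/ERR cells treated with compounds for 17.5 h at 37 C; live-cell protease signal measured by CellTiter-Fluor fluorescence.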

Structure (SMILES)	outcome
CNC[C@H](O)c1cccc(O)c1	inactive
Cn1c(=O)c2[nH]cnc2n(C)c1=O	inactive
O=C(C1CCCCC1)N1CC(=O)N2CCc3ccccc3C2C1 (stereo unspecified)	inactive
Oc1ccc(/C=C/c2cc(O)cc(O)c2)cc1	inactive
CC(=O)Nc1nnc(S(N)(=O)=O)s1	inactive
Nc1ccn([C@H]2CC[C@@H](CO)O2)c(=O)n1	inactive
Cc1ccccc1C(OCCN(C)C)c1ccccc1 (stereo unspecified)	inactive
Cc1ccc(S(=O)(=O)NC(=O)NN2CCCCCC2)cc1	inactive
CC(C)(Oc1ccc(C2CC2(Cl)Cl)cc1)C(=O)O (stereo unspecified)	inactive
CCCCC1C(=O)N(c2ccccc2)N(c2ccccc2)C1=O	inactive
CCC1(c2ccccc2)C(=O)NCNC1=O	inactive
COc1ccc2[nH]cc(CCNC(C)=O)c2c1	inactive
NC(=O)c1cnccn1	inactive
O=C(O)CCCCCCCC(=O)O	inactive
CCCNC(=O)NS(=O)(=O)c1ccc(Cl)cc1	inactive
CCCC(CCC)C(=O)O	inactive
NC(N)=NC(=O)c1nc(Cl)c(N)nc1N	inactive
